Screening data as filed in PubChem.
In the library only some 4.1% were active in any assay of this set; here they are far more common.
BH1578 lux ind = quorum light induction in luxS cqsA deficient V. cholerae; 350,000 compounds, 0.16% hits; V. cholerae BH1578 lux reporter, luminescence, 6 h; AID 588436; activation, % at 18.7 µM; in the data active means activation mostly above about 9.7%, no sharp cut-off
Mtb UGM inh = blocks M. tuberculosis UGM enzyme; P9WIQ1; purified UGM, fluorescence polarization probe displacement; inhibition, % at 10 µM; 320,000 compounds, 0.06% hits; AID 504406; in the data active means inhibition above about 10%, passing the limit was not always enough
Rv3671c protease = inhibits the M. tuberculosis serine protease Rv3671c; inhibition, % at 5.96 µM; 320,000 compounds, 0.048% hits; in the data active means inhibition above about 38%;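 further: extracellular domain of Rv3671c used as enzyme; 0% = enzyme with DMSO and 100% = no enzyme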
Target sequence (P9WHR9 whole entry, looked up, the tested form may be a part): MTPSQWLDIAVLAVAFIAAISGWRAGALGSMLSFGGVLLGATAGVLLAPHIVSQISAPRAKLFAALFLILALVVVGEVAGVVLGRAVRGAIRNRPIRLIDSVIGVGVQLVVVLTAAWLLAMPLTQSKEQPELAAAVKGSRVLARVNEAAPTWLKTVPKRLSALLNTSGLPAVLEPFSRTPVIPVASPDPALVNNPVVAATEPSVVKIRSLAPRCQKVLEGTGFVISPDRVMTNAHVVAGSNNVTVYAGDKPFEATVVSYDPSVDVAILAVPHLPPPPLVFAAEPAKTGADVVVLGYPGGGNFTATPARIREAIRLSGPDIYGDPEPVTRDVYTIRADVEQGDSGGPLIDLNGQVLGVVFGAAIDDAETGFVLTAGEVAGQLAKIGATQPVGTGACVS
RecA intein inh = blocks M. tuberculosis RecA intein splicing; cell-free RecA intein splicing, fluorescence; AID 2221; inhibition, % (no concentration beside the values); 290,000 compounds, 0.75% hits; in the data active means inhibition above about 30%;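 further: 0% = vehicle wells and 100% = reference inhibitor control wells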
GDH-TPI counter-1 = inhibits GDH-TPI coupling enzymes, artifact for Mtb FBA screen; GDH-TPI coupled enzyme counterscreen, NADH absorbance; inhibition, % at 4.8 µM; 360,000 compounds, 1.2% hits; in the data active means inhibition above about 30%;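 further: 0% = DMSO wells and 100% = wells lacking the enzyme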
Mtb FBA inh = inhibitors of M. tuberculosis fructose-bisphosphate aldolase; P9WQA3; purified M. tuberculosis FBA, fluorescence read-out; inhibition, % at 1 µM; 360,000 compounds, 2.3% hits; AID 588726;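 further: 0% = vehicle and 100% = reference inhibitor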
Mtb FBA inh conf = confirmation of M. tuberculosis fructose-bisphosphate aldolase inhibitors; shares compounds with Mtb FBA inh; purified M. tuberculosis FBA, fluorescence read-out; inhibition, % at 1 µM; 5,600 compounds, 78% hits;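 further: 0% = vehicle wells and 100% = reference inhibitor wells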
GDH-TPI counter-2 = GDH-TPI inhibition counter-screen for FBA inhibitors; shares compounds with Mtb FBA inh; GDH-TPI coupled enzyme counterscreen, fluorescence; inhibition, % at 1 µM; 5,600 compounds, 81% hits; in the data active means inhibition above about 10%
GDH-TPI dose = counter-screen for M. tuberculosis FBA inhibitors: GDH-TPI dose response; GDH-TPI coupled enzyme assay, fluorescence, artifact counterscreen; shares compounds with Mtb FBA inh; 170 compounds, 79% hits; IC50, µM; AID 652145; call rule not given here
* hit, by the source's call; i = inactive; · = not tested or not shown; + = active, no number. Unless noted, no stated cut-off is given here; in the data, active means inhibition above about 27%; inactive means the rest.

SMILES	BH1578 lux ind	Mtb UGM inh	Rv3671c protease	RecA intein inh	GDH-TPI counter-1	Mtb FBA inh	Mtb FBA inh conf	GDH-TPI counter-2	others
CC(C)n1c(O)c(/C=C2\C=NN=C2c2ccccc2)sc1=S	-0.3	4.0	-7.2	1.7	16.0	55.8*	199.2*	135.2*
Cc1ccc(C2NC(=O)c3c(sc4c3CCN(C)C4)N2)s1 (stereo unspecified)	i	0.2	-4.5	-56.7	19.2	44.9*	69.4*	71.2*
CC1(C(=O)NS(=O)(=O)C2CC2)CCN(C(=O)COc2ccc(Cl)cc2Cl)C1 (stereo unspecified)	0.8	·	·	·	9.7	0.6	·	·
Cc1cc(C#N)c(C)c(SCc2[nH]nc3c2C(c2ccccc2)C(C#N)=C(N)O3)n1 (stereo unspecified)	·	-0.3	0.9	24.8	6.1	-0.6	·	·
CCS(=O)(=O)Nc1ccccc1C(N)=O	-0.3	-0.4	11.4	0.9	-3.2	43.8*	14.4	-0.3	GDH-TPI dose=4.35*
Cc1ccc(S(=O)(=O)N2C[C@H]3C(=O)C[C@@H](c4cccc(C)c4)N(S(=O)(=O)c4ccc(C)cc4)[C@H]3C[C@H]2c2ccccc2)cc1	·	·	·	·	·	-1.4	·	·
CCN(CC)CC(=O)Nc1sc(C)cc1C(=O)c1ccccc1	-1.3	1.3	-14.9	-0.6	6.2	-1.2	·	·
O=C(NC1CC1)c1ccc2c(c1)N(Cc1ccc(Cl)cc1)CCS2	i	2.5	7.0	3.0	6.6	105.7*	53.9*	47.8*
CC(=O)c1cc2ccccc2oc1=O	i	-2.8	-3.1	·	11.8	2.9	·	·
N=c1c(C(=O)NC2CCCC2)cc2c(=O)n3ccccc3nc2n1C1CCCCC1	-0.8	2.2	-4.2	-384.0	8.2	64.1*	48.6*	41.5*
COCCN(C(=O)COC(=O)c1nc(Cl)ccc1Cl)c1c(N)n(Cc2ccccc2)c(=O)[nH]c1=O	i	4.0	-4.6	3.5	4.1	-3.1	·	·
CN(C)CCNC(=O)c1onc(CSc2nc3ccccc3[nH]2)c1C(=O)NCCN(C)C	-2.2	1.5	9.8	0.1	6.0	-0.9	·	·
Cn1cc(-c2cccc(C(F)(F)F)c2)cc(C#N)c1=O	-7.7	-0.3	6.2	-2.8	16.4	45.6*	93.9*	61.8*
CC1CCN(C(=O)COC(=O)c2ccc3c(c2)C(=O)N(Cc2ccco2)C3=O)CC1	i	·	·	·	-5.6	2.7	·	·
COc1ccc(-c2cc(C(=O)OCC(=O)NC3CC3)c3ccccc3n2)cc1	-4.2	-3.1	-13.3	·	5.4	5.4	·	·
CCOc1ccc2[nH]c3c(NCCCOC)ncnc3c2c1	i	2.1	·	2.2	1.5	110.5*	+	+
Cc1cc(OCC(=O)NCc2cccnc2)c2c(C)c(C)c(=O)oc2c1	-11.1	-1.7	0.2	-0.6	2.5	30.3*	140.5*	121.7*
O=C(N/N=C/c1cc(Br)cs1)c1ccccc1[N+](=O)[O-]	-0.1	-1.2	-0.2	0.1	9.3	-0.7	·	·
O=C1C=C(N2CC2)c2ccccc2C1=O	-4.5	·	·	·	-0.9	-3.2	·	·
CN1OC[C@@H]2CN(Cc3ccc(Cl)cc3)[C@H](c3ccc(-n4ccnc4)cc3)C[C@@H]21	·	·	·	·	·	0.9	·	·
Cc1c(NC(=S)N/N=C/c2ccc(Br)cc2)c(=O)n(-c2ccccc2)n1C	-0.4	2.4	3.0	-2.9	18.4	0.1	·	·
Cc1ccccc1N(CC(=O)NCC1CCCO1)C(=O)C1(C)CC(=O)N=C2C=CC=CN21 (stereo unspecified)	2.5	0.6	-1.1	0.8	-1.3	85.9*	106.1*	79.4*
O=c1c2ccccc2c(/C=N/c2n[nH]c(CCCO)n2)c(O)n1-c1ccccc1Cl	i	1.2	-17.7	-16.1	8.2	30.3*	73.4*	57.4*
O=C(CN1C(=O)c2cccc3cccc(c23)C1=O)NCCCO	i	-3.6	3.4	-0.9	17.2	52.3*	26.8	24.2*
O=S(=O)(c1ccccc1)N1N=C(c2ccccc2)CC1c1ccccc1 (stereo unspecified)	-0.3	0.9	-0.1	-1.6	-1.9	0.1	·	·
SMILES	BH1578 lux ind	Mtb UGM inh	Rv3671c protease	RecA intein inh	GDH-TPI counter-1	Mtb FBA inh	Mtb FBA inh conf	GDH-TPI counter-2	others
COc1ccc(CCNC(=O)c2ccc3c(c2)N(Cc2ccc(F)cc2)CCS3)cc1OC	i	-1.0	-14.0	13.0	4.3	72.3*	55.3*	32.7*
COc1cccc(CN(C)C(=O)Cc2ccc(OC)c(S(=O)(=O)N3CCOCC3)c2)c1	i	4.4	1.5	3.0	10.0	-1.6	·	·
O=C(c1coc(=O)c(Br)c1)N1CCOCC1	i	·	·	-4.1	17.6	98.2*	1.5	-3.3
CCc1cc(=O)oc2cc(C)cc(OC(C)C(=O)NCCCN3CCOCC3)c12 (stereo unspecified)	-0.2	-0.1	-3.7	-1.6	3.7	58.6*	85.1*	59.9*
CC(=O)Nc1c(-c2ccccc2)nc2ncccn12	-0.2	1.7	-0.8	-2.7	14.9	42.0*	40.5*	30.1*
COc1cc(C(=O)NCCNC(=O)c2ccco2)cc(OC)c1OC	i	·	·	·	11.8	1.7	·	·
Brc1ccc(-c2nc3ccccc3s2)s1	·	4.3	-2.7	-0.7	7.5	7.9	·	·
Cc1cc(Oc2nc3ccccn3c(=O)c2/C=C(\C#N)C(=O)NC2CCS(=O)(=O)C2)ccc1Cl (stereo unspecified)	-0.4	2.7	-6.0	·	2.3	44.8*	139.4*	112.7*
O=C(Nc1ccon1)c1cnc2sccn2c1=O	i	-1.4	-6.3	6.0	31.4*	28.1*	14.8	8.5	GDH-TPI dose=>10
Cc1c(OC(C)C(=O)NCC(O)c2ccccc2)ccc2c3c(c(=O)oc12)CCC3 (stereo unspecified)	-0.7	2.5	-9.5	-1.6	17.0	28.8*	+	+
CCSc1nc2c(c(=O)n(C)c(=O)n2C)n1Cc1ccc(Cl)cc1	-2.2	0.6	8.6	7.1	-2.5	-3.0	·	·
COc1cc2ccc(NC(C)=O)cc2cc1OC	i	·	·	·	17.7	2.4	·	·
Cc1noc(C)c1S(=O)(=O)Nc1ccc2c(c1)C(=O)N([C@H](C)CO)C[C@H](C)[C@H](CN(C)C(=O)NC(C)C)OCCCC[C@@H](C)O2	-0.7	·	·	·	8.2	3.6	·	·
N#Cc1nc(-c2ccco2)oc1N1CCC(Cc2ccccc2)CC1	-0.3	-0.1	-8.8	8.3	6.4	29.5*	-2.1	0.1
Cc1ccc(C(=O)/C=C/Nc2ccccc2C(N)=O)o1	1.0	-0.8	4.2	-36.9	20.0	31.8*	41.5*	23.8*
c1ccc(OCCCc2nc(-c3cccnc3)no2)cc1	-10.5	0.5	-2.5	0.7	8.0	1.4	·	·
COc1ccc(-c2cc(C(=O)NCc3ccco3)c3ccccc3n2)cc1	i	3.5	-7.1	-4.4	19.1	27.9*	·	+
